Data on 28 compounds can be found in the supplement of paper PMC6522484.

Assay [1] relates to DLD1. Put plainly: cell viability (CellTiter-Glo) relative to plate median (fraction of plate median); higher = more viable cells. The settings on record: 5 µM; treatment time 24 h; reporter: 7TFP. The method in brief:
(§1)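 Colorectal cancer cells stably transduced with lentiviral TCF/Wnt firefly luciferase reporters were seeded in 384-well plates and dosed 24 h later with library compounds at a final 5 µM for 24 h. Firefly luciferase or CellTiterGlo luminescence was then read on a Tecan F500 from parallel plates. Signals were normalised per well to the plate median without log transformation, additively in webcellHTS2, and averaged over two independent replicates.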

In assay [2] the test system is HCT116. The description is as above. The note with it: 5 µM; treatment time 24 h; reporter: TCF4/Wnt. The method in brief:
as §1

In assay [3] the test system is SW480. Described as above. The note with it: 5 µM; treatment time 24 h; reporter: 7TFP. The method in brief:
as §1

Assay [4] has as its system DLD1. Put plainly: TCF/Wnt firefly luciferase reporter signal relative to plate median (fraction of plate median); higher = higher Wnt reporter signal. The settings on record: 5 µM; treatment time 24 h; reporter: 7TFP. The method in brief: as §1
A general note: Reporter assays use an easily measured gene product as a stand-in for the process of interest.

Assay [5] has as its system SW480. Described as above. The settings on record: 5 µM; treatment time 24 h; reporter: 7TFP. In outline:
as §1

± gives the standard deviation of the averaged measurements.

As for `C[N+](C)(C)CCCCCC[N+](C)(C)C`, the cell viability in assay [1] is 1.01 ± 0.027; in assay [2], 0.903 ± 0.022; in assay [3], 0.93 ± 0.072. The “TCF/Wnt firefly luciferase reporter signal” value was found to be 1.09 ± 0.21 in assay [4] and 1.1 ± 0.11 in assay [5].

In the case of `C/C=C(\C)C(=O)O[C@@H]1c2c(ccc3ccc(=O)oc23)OC(C)(C)[C@@H]1OC(C)=O`, the results for the cell viability in assay [1], in assay [2] and in assay [3] were 0.969 ± 0.011, 0.92 ± 0.029 and 0.926 ± 0.047, respectively. Further, the entries for the “TCF/Wnt firefly luciferase reporter signal” value in assay [4] and in assay [5] were 0.997 ± 0.075 and 1.09 ± 0.057, respectively.

As to `Cc1cn[nH]c1`, the cell viability in assay [1] is 0.959 ± 0.021; in assay [2] it was 0.939 ± 0.018; in assay [3], 1.01 ± 0.021. The “TCF/Wnt firefly luciferase reporter signal” value in assay [4] was 0.768; in assay [5], 0.892 ± 0.11.

Consider `Nc1nc(F)nc2c1ncn2[C@@H]1O[C@H](COP(=O)(O)O)[C@@H](O)[C@@H]1O`, for which the cell viability in assay [1] came to 0.987 ± 0.061; in assay [2] it was 0.942 ± 0.019; in assay [3], 0.972 ± 0.054. Further, the figures for the “TCF/Wnt firefly luciferase reporter signal” value in assay [4] and in assay [5] were 0.926 ± 0.018 and 1.04 ± 0.021, respectively.

Take `CC12CCC3c4ccc(OCc5ccccc5)cc4CCC3C1C[C@@H](O)[C@@H]2O` (stereo not given in full): the cell viability in assay [1] was 1.08 ± 0.085; in assay [2], 0.992 ± 0.026; in assay [3] it was 1.01. Also, the “TCF/Wnt firefly luciferase reporter signal” value in assay [4] is 0.95 ± 0.14; in assay [5] it was 0.993 ± 0.025.

For the compound `O=CNc1ccccc1C(=O)O` [N-Formylanthranilic acid], the cell viability in assay [1] turned out to be 0.936 ± 0.018; in assay [2], 1.02 ± 0.021; in assay [3], 0.92 ± 0.088. Moreover, the figures for the “TCF/Wnt firefly luciferase reporter signal” value in assay [4] and in assay [5] were 0.954 ± 0.12 and 0.689 ± 0.13, respectively.

Turning to `COc1cccc2c1C(=O)c1c(O)c3c(c(O)c1C2=O)C[C@@](O)(C(C)=O)C[C@@H]3O[C@H]1C[C@H](N)[C@H](O)[C@H](C)O1`, the cell viability in assay [1] came out at 0.958 ± 0.027; in assay [2] it was 0.575 ± 0.037; in assay [3], 1.03 ± 0.1. In addition, the “TCF/Wnt firefly luciferase reporter signal” value in assay [4] came to 0.781 ± 0.21; in assay [5], 0.564 ± 0.26.

Turning to `CN(C)C(=O)C(CCN1CCC(O)(c2ccc(Cl)cc2)CC1)(c1ccccc1)c1ccccc1`, the results for the cell viability in assay [1], in assay [2] and in assay [3] were 0.892 ± 0.14, 0.912 ± 0.033 and 0.983 ± 0.019, respectively. Moreover, the results for the “TCF/Wnt firefly luciferase reporter signal” value in assay [4] and in assay [5] were 0.982 ± 0.28 and 0.816 ± 0.16, respectively.

On to `NC1(C(=O)O)CCCC1`, for which the cell viability in assay [1] is 0.9495 ± 0.00071; in assay [2] it was 1.02 ± 0.035; in assay [3] it was 0.9955 ± 0.0064. Also, the entries for the “TCF/Wnt firefly luciferase reporter signal” value in assay [4] and in assay [5] were 1.02 ± 0.081 and 1.055 ± 0.0071, respectively.

For the compound `C=C1CC[C@H](O)C/C1=C/C=C1\CCC[C@]2(C)[C@@H]([C@H](C)/C=C/[C@H](C)C(C)C)CC[C@@H]12`, the cell viability turned out to be 0.982 ± 0.054 in assay [1], 0.995 ± 0.11 in assay [2] and 0.954 ± 0.016 in assay [3]. Further, the “TCF/Wnt firefly luciferase reporter signal” value in assay [4] came out at 1.07 ± 0.16; in assay [5], 1.09 ± 0.014.

Regarding `COc1ccc2c(=O)c(CC(=O)O)coc2c1`, the cell viability in assay [1] is 0.968 ± 0.059; in assay [2] it was 0.984 ± 0.08; in assay [3] it was 0.968 ± 0.012. The results for the “TCF/Wnt firefly luciferase reporter signal” value in assay [4] and in assay [5] were 1 ± 0.021 and 0.985 ± 0.092, respectively.

For `CC(=O)c1oc2cc3[nH]c(=O)cc(C)c3cc2c1C` [2-Acetyl-3,5-dimethylfuro[3,2-g]quinolin-7-one (VFT-05)], the cell viability in assay [1] came out at 0.8435 ± 0.0035; in assay [2], 0.998 ± 0.059; in assay [3], 0.885 ± 0.0092. For the same compound, the “TCF/Wnt firefly luciferase reporter signal” value was 0.8825 ± 0.0035 in assay [4] and 0.979 ± 0.072 in assay [5].

Turning to `C=CCCCCCCCCCCCC(O)CC(O)CO` (stereo not given), the cell viability in assay [1] came to 1.1 ± 0.099; in assay [2], 1.05 ± 0.11; in assay [3] it was 1.05 ± 0.05. Also, the “TCF/Wnt firefly luciferase reporter signal” value is 0.964 ± 0.05 in assay [4] and 1.03 ± 0.042 in assay [5].

Regarding `CN1CCCN=C1COC(=O)C(O)(c1ccccc1)C1CCCCC1` (stereo not given), the cell viability is 1 ± 0.15 in assay [1], 1.15 ± 0.12 in assay [2] and 1.05 ± 0.042 in assay [3]. Also, the results for the “TCF/Wnt firefly luciferase reporter signal” value in assay [4] and in assay [5] were 1.08 ± 0.042 and 1.065 ± 0.0071, respectively.

`CC(=O)[C@H]1CC[C@H]2[C@@H]3CC=C4C[C@@H](O)CC[C@]4(C)[C@H]3CC[C@]12C`: the values for the cell viability in assay [1], in assay [2] and in assay [3] were 1.07 ± 0.028, 0.941 ± 0.023 and 0.956 ± 0.028, respectively. For the same compound, the “TCF/Wnt firefly luciferase reporter signal” value in assay [4] is 1.1 ± 0.05; in assay [5], 1.19 ± 0.014.

`O=C(O)CCCC[C@@H]1CCSS1` (racemic): the cell viability in assay [1] was determined as 1.06 ± 0.071; in assay [2], 1.01; in assay [3], 0.986 ± 0.035. In addition, the “TCF/Wnt firefly luciferase reporter signal” value in assay [4] was 0.856 ± 0.032; in assay [5], 0.96 ± 0.023.

In the case of `O=C(O)c1cc(=O)c2ccccc2[nH]1`, the cell viability came out at 1.01 ± 0.021 in assay [1], 0.968 ± 0.16 in assay [2] and 0.9555 ± 0.0064 in assay [3]. The “TCF/Wnt firefly luciferase reporter signal” value in assay [4] amounted to 0.8765 ± 0.0078; in assay [5], 0.986 ± 0.048.

In the case of `CC(=O)OC/C=C(\C)CC/C=C(\C)CC/C=C(\C)CC/C=C(\C)CC/C=C(\C)CC/C=C(\C)CC/C=C(\C)CC/C=C(\C)CCC=C(C)C`, the values for the cell viability in assay [1], in assay [2] and in assay [3] were 1.04 ± 0.042, 0.96 ± 0.085 and 1.06 ± 0.028, respectively. Moreover, the “TCF/Wnt firefly luciferase reporter signal” value in assay [4] stood at 0.807 ± 0.072; in assay [5] it was 1.02 ± 0.057.

On to `Cc1c(N(C)CS(=O)(=O)O)c(=O)n(-c2ccccc2)n1C`, for which the figures for the cell viability in assay [1], in assay [2] and in assay [3] were 1.04 ± 0.014, 0.968 ± 0.035 and 1.06 ± 0.085, respectively. Besides, the “TCF/Wnt firefly luciferase reporter signal” value in assay [4] stood at 0.969 ± 0.059; in assay [5], 1.04 ± 0.059.

On to `O=C1OCC(Cc2ccccc2)C1c1ccccc1` (stereo not given) [3-Benzyl-2-phenyl-butyrolactone], for which the cell viability came out at 1.07 ± 0.085 in assay [1], 1.01 ± 0.014 in assay [2] and 0.978 ± 0.045 in assay [3]. Also, the “TCF/Wnt firefly luciferase reporter signal” value in assay [4] was found to be 0.917 ± 0.12; in assay [5], 1.1 ± 0.078.

For the compound `COC(=O)C(N)CS` (stereo not given), the cell viability in assay [1] was determined as 0.972 ± 0.054; in assay [2], 0.965 ± 0.092; in assay [3], 1 ± 0.036. For the same compound, the “TCF/Wnt firefly luciferase reporter signal” value came out at 0.836 ± 0.039 in assay [4] and 0.91 ± 0.03 in assay [5].

Take `COCCc1ccc(OCC(O)CNC(C)C)cc1` (stereo not given): the cell viability stood at 1.14 ± 0.057 in assay [1], 0.959 ± 0.025 in assay [2] and 1.01 ± 0.018 in assay [3]. Moreover, the “TCF/Wnt firefly luciferase reporter signal” value in assay [4] came out at 1.14 ± 0.042; in assay [5], 1.055 ± 0.0071.

Regarding `C=CC1=C(C)/C(=C/c2[nH]c(Cc3[nH]c(/C=C4\NC(=O)C(C)=C4C=C)c(C)c3CCC(=O)O)c(CCC(=O)O)c2C)NC1=O`, the cell viability in assay [1] amounted to 1.04 ± 0.087; in assay [2], 1.03; in assay [3], 0.98 ± 0.018. Also, the “TCF/Wnt firefly luciferase reporter signal” value came to 0.964 ± 0.15 in assay [4] and 0.936 ± 0.018 in assay [5].

As to `CC(=O)OC1CCC23CC1(C)CCC2C(C)(C)CC3OC(C)=O` (stereo not given), the cell viability in assay [1] was found to be 0.999 ± 0.044; in assay [2] it was 1.09 ± 0.021; in assay [3] it was 1.02 ± 0.042. For the same compound, the entries for the “TCF/Wnt firefly luciferase reporter signal” value in assay [4] and in assay [5] were 1.03 ± 0.014 and 0.93 ± 0.04, respectively.

As for `C[C@]12C=CC(=O)C=C1CC[C@@H]1[C@@H]2[C@@H](O)C[C@@]2(C)[C@H]1CC[C@]2(O)C(=O)CO`, the cell viability in assay [1] turned out to be 1.01 ± 0.014; in assay [2], 1.09 ± 0.035; in assay [3], 1.04 ± 0.069. For the same compound, the “TCF/Wnt firefly luciferase reporter signal” value was 1.03 ± 0.035 in assay [4] and 1.04 ± 0.088 in assay [5].

As to `C=C(C)[C@@H]1CC=C(CO)CC1`, the cell viability in assay [1] amounted to 0.968 ± 0.1; in assay [2] it was 0.972 ± 0.12; in assay [3], 0.996 ± 0.0042. Besides, the “TCF/Wnt firefly luciferase reporter signal” value in assay [4] is 0.952 ± 0.016; in assay [5], 0.972 ± 0.054.

With `C#C[C@]1(O)CC[C@H]2[C@@H]3CCC4=CCCC[C@@H]4[C@H]3CC[C@@]21C`, the cell viability amounted to 1 ± 0.094 in assay [1], 1.04 ± 0.021 in assay [2] and 0.97 ± 0.0085 in assay [3]. The “TCF/Wnt firefly luciferase reporter signal” value in assay [4] amounted to 1.02 ± 0.033; in assay [5], 0.905 ± 0.042.

In the case of `CC(CN(C)C)CN1c2ccccc2Sc2ccccc21` (stereo not given), the cell viability in assay [1] was determined as 1 ± 0.12; in assay [2], 1.02 ± 0.065; in assay [3], 1.06 ± 0.057. The “TCF/Wnt firefly luciferase reporter signal” value in assay [4] amounted to 0.997 ± 0.15; in assay [5], 1.08 ± 0.071.
